From PubChem BioAssay
Cruzain inh Det = blocks cruzain activity in presence of Triton detergent; P25779; purified cruzain, Z-FR-AMC fluorescence, 0.01% Triton; Potency, µM, for the others: max response, negative = inhibition, most hits filed as inhibitors; hit rate 0.43% among 200,000; AID 1478;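 note: plate controls were neutral wells for no effect and buffer without enzyme for full effect; nearly all actives have a fitted effect of over 40% in size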
Target sequence (P25779 123-467 limits assumed): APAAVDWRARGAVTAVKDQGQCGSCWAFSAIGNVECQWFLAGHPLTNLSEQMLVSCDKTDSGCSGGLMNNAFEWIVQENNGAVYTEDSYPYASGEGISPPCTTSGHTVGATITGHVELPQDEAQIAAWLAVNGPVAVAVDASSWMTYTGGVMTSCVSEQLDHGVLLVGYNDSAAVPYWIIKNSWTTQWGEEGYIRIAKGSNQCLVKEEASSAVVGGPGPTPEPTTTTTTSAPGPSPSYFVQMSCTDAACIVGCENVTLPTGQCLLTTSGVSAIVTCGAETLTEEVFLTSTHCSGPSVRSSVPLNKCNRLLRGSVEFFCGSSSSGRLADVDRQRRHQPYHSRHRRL
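Compounds were screened in titration against cruzain (1.5 nM) with 0.01% Triton X-100 to counter colloidal aggregation. Activity was the AMC fluorescence increase over 60 s after adding 2 uM Z-FR-AMC at pH 5.5.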
NS1 inh = blocks influenza NS1 protein function | hit rate 0.4% among 270,000 | Potency, µM (series often up to 46.1 µM), for the others: top-dose activity, positive = more growth; calls by dose curve; note: actives are rising curves; nearly all actives have a fitted effect of over 50% in size
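S. cerevisiae expressing influenza A NS1, grown in glucose, washed, then diluted 1:100 into pH 6.0 -URA galactose medium with 23 nl compound. Growth recovery read as OD600; NS1-free strain serves as control.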
Cruzain inh noDet = blocks cruzain activity in detergent-free assay. P25779. purified cruzain, Z-FR-AMC fluorescence, no detergent. Potency, µM, for inactives: max response, negative = inhibition, hits mostly inhibitors. hit rate 2.3% among 200,000;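 note: plate controls were enzyme without inhibitor for no effect and buffer without enzyme for full effect; nearly all actives have a fitted effect of over 40% in size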
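Detergent-free condition (0.00005% Triton X-100) in acetate buffer pH 5.5 with DTT. 1.5 nM enzyme and compound were pre-mixed 15 min, then 2 uM Z-FR-AMC substrate added; reaction progress from fluorescence change between first and third reads (60 s).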
Active calls of the source: *; ? = inconclusive; · = no result shown. This is one part of a sample in which hits are shown more often than they occur. Unless noted, calls come from the whole dose curve; as a rule, active = well fitted curve in the direction sought with a large enough effect; inconclusive = small, poorly fitted or top-dose-only effect, or another doubt; inactive = no such curve, though single readings can be large; an effect the other way counts as inactive or inconclusive. Potency is the fitted concentration of half-maximal effect.

SMILES	Cruzain inh Det	NS1 inh	Cruzain inh noDet
Cc1ccc(S(=O)(=O)Nc2cc3c(cc2N2CCOCC2)n(C)c(=O)n3C)c(C)c1	-1.4%	·	?
O=C(CSc1cnc2ccccc2n1)NC1CCCC1	-1.4%	-9.4%	2.2%
COc1ccc(NC(=O)Cc2noc3ccc(C)cc23)cc1Cl	?	·	25.1µM*
CC(C)C(=O)Nc1ccccc1-c1nc2ccccc2[nH]c1=O	·	-5.9%	·
Cc1ccc(N(CC(=O)N/N=C/c2ccc(OC3CSC3)cc2)S(=O)(=O)c2ccccc2)c(C)c1	-4.9%	?	15.8µM*
CC(=O)NCCNc1ccnc(-c2ccccc2C)n1	-4.2%	·	6.9%
COc1cccc(CNC(=O)N[C@@H](CC(C)C)C(=O)O)c1	4.0%	7.9%	9.5%
Cc1cccc(NC(=O)c2c(N)sc3c2CCC(C)C3)c1 (stereo not given)	-6.1%	·	-10.2%
COc1cc(OC)cc(C(=O)Nc2cccc(-c3cn4ccsc4n3)c2)c1	-4.1%	·	-1.7%
O=C(/C=C/c1cccs1)Nc1ccc(N2CCOCC2)c(S(=O)(=O)Nc2ccccc2Cl)c1	-2.7%	13.0%	25.1µM*
COc1ccc(CN2C(=O)c3ccccc3C2=O)cc1	·	-15.5%	·
N/C(=N\OC(=O)CC(c1ccccc1)c1ccccc1)c1cccnc1	·	-6.6%	·
COc1ccc(C(C(=O)NC2CCCC2)N(C(=O)c2snc(-c3ccc(F)cc3)c2N)c2ccccc2)cc1 (stereo not given)	7.1%	15.5%	7.94µM*
CSc1cc(-c2ccc(Cl)cc2)c(C(=O)NC(C)C)s1	-3.5%	-2.6%	11.0%
C=CCSc1nnc(NC(=O)CSc2nc3ccccc3o2)s1	7.8%	9.2%	15.8µM*
COc1ccc2oc(=O)c(/C(C)=N/Nc3nc(-c4cc(C)ccc4C)cs3)cc2c1	-21.1%	13.7%	12.6µM*
C=CCNc1sc(C(=O)c2ccccc2)c(N)c1C#N	-6.4%	-2.1%	-7.0%
O=C(c1ccc2c(c1)N(Cc1cccc(Cl)c1)C(=O)c1ccccc1S2(=O)=O)N1CCc2ccccc21	-2.5%	·	20µM*
C=C[C@@H](C1=CC(=O)C(OC)=C(OC)C1=O)c1ccccc1	-2.8%	·	16.3%
O=C(O)[C@H](C1NCCS1)N1Cc2ccccc2C1 (stereo not given in full)	10.2%	1.1%	0.5%
COc1ccccc1C(=O)Nc1ccc(C(=O)OCc2cc(=O)n3ccsc3n2)cc1	1.0%	·	5.1%
Cc1ccc(S(=O)(=O)CC(=O)Nc2nc3c(C)cccc3s2)cc1	-4.8%	·	25.1µM*
COc1ccc(C(C(=O)NC2CCCC2)N(C(=O)c2snc(-c3ccc(F)cc3)c2N)c2ccc(OC)cc2)cc1 (stereo not given)	1.7%	1.7%	25.1µM*
CCc1cccc(NC(=O)C2CCCN2S(=O)(=O)c2ccc3nc(-c4ccccc4)[nH]c3c2)c1 (stereo not given)	-4.5%	·	3.5%
Cc1ccc(C)c(CN2C(=O)c3ccccc3Sc3ccc(C(=O)NCc4cccs4)cc32)c1	0.0%	·	?
SMILES	Cruzain inh Det	NS1 inh	Cruzain inh noDet
O=C(Nc1nc2ccc([N+](=O)[O-])cc2s1)c1c(F)cccc1F	·	-0.7%	·
O=S(=O)(Cl)c1ccccc1	4.2%	·	-2.6%
COc1ccccc1NC(=O)c1cnc(Nc2ccccc2OC)c2ccccc12	-10.4%	4.8%	?
Cc1ccc(Cl)cc1Nc1sc(C(=O)c2ccccc2)c(N)c1S(=O)(=O)c1ccccc1	-2.4%	·	?
Cc1cc(=O)oc2cc(OCc3ccc(C(=O)N4CCN(c5ccc([N+](=O)[O-])cc5)CC4)cc3)ccc12	-5.3%	23.3%	12.6µM*
Cc1ccc(Nc2ncc(C(=O)N3CCN(c4cccc(Cl)c4)CC3)c3ccccc23)cc1Cl	-6.2%	·	7.94µM*
COc1ccc(CSc2nncn2C)cc1F	·	3.1%	·
Cc1onc(-c2c(F)cccc2Cl)c1C(=O)Nc1sc2c(c1C(N)=O)CCC2	-15.3%	7.8%	?
CCc1ccc(/C=N/NC(=O)c2cc(C3CC3)nc3ccc(Br)cc23)s1	2.6%	9.5%	25.1µM*
O=C(/C=C/c1cccnc1)c1ccc(NC(=O)c2cccc(Br)c2)cc1	-10.7%	-14.2%	25.1µM*
CCN1CCN(c2ccc(N)cc2C)CC1	·	-4.2%	·
CC1=C(c2ccc(C)c(C)c2)S(=O)(=O)N(Cc2ccc(C(=O)NC(C)c3ccccc3)cc2)C1=O (stereo not given)	-4.1%	·	4.2%
Cc1ccc2oc(-c3cccc(NC(=O)/C=C/c4cccc([N+](=O)[O-])c4)c3C)nc2c1	-0.7%	1.7%	15.8µM*
CCc1ccccc1NC(=O)C1c2ccccc2Oc2ccccc21	-1.6%	9.9%	25.1µM*
N#CC(=C(/N)Sc1ccccc1N)/C(C#N)=C(/N)Sc1ccccc1N	-19.5%	·	?
O=C(CSc1nc2ccccc2s1)N1c2ccccc2Sc2ccc(Cl)cc21	5.5%	24.6%	15.8µM*
COc1cccc(N=Nc2c(N)[nH]n3c(=O)cc(-c4ccccc4)nc23)c1	0.1%	4.3%	12.6µM*
CCCn1c(=N)c(C(=O)NC2CCCCC2)cc2c(=O)n3cc(C)ccc3nc21	-2.0%	·	11.3%
Cn1c(=S)c2[nH]c(SCCN3C(=O)c4ccccc4C3=O)nc2n(C)c1=O	1.7%	-0.3%	7.6%
COc1cccc(-c2csc(N3CCN(C(=S)Nc4ccc(Cl)cc4)CC3)n2)c1	6.9%	29.0%	25.1µM*
O=C(Oc1ccc(N(Cc2cccs2)C2=NS(=O)(=O)c3ccccc32)cc1)c1ccccc1Cl	0.7%	5.3%	10µM*
C/C(=N\Nc1nc(-c2ccc(C)cc2C)cs1)c1cc2ccccc2oc1=O	-19.8%	?	?
Cc1cc2nc(NC3=NCN(CCCN4CCOCC4)CN3)nc(C)c2cc1C	·	-5.1%	·
CCOC(=O)C(Cc1ccccc1)C(=O)Nc1ccccc1C (stereo not given)	2.2%	-6.2%	3.5%
CCS(=O)(=O)N1CCC2(CC1)OC(=O)C(C)=C2C(=O)NCc1ccccc1C	0.3%	·	-1.9%
SMILES	Cruzain inh Det	NS1 inh	Cruzain inh noDet
COc1ccc(-c2nc3ccc(C(=O)NCc4ccccc4)cc3nc2-c2ccc(OC)cc2)cc1	0.8%	·	-16.8%
O=C(O)Cn1cc(/C=N/Nc2ccc([N+](=O)[O-])cn2)c2ccccc21	·	-2.0%	·
COC(=O)C1=C(C)N(Cc2ccc(C)cc2)C(=O)/C1=C\c1cc(OC)c(OC)c(OC)c1	-3.5%	22.7%	?
Cc1nn(S(=O)(=O)c2ccc(C(C)(C)C)cc2)c(C)c1S(=O)(=O)N1CCCCCC1	0.0%	·	?
COc1ccc(CCNc2oc(/C=C/c3cc(OC)c(OC)c(OC)c3)nc2C#N)cc1OC	-7.9%	·	-15.6%
Cc1ccc(C(=O)COC(=O)C(Cc2c[nH]c3ccccc23)NC(=O)c2ccc(C(C)(C)C)cc2)cc1 (stereo not given)	2.0%	·	10µM*
COc1ccccc1-n1cc(-c2ccc(C)cc2)[nH]c1=S	·	0.2%	·
COc1ccc(N2CCN(c3ccc(-c4nc(-c5ccccc5)no4)cc3[N+](=O)[O-])CC2)cc1	-5.4%	·	-10.5%
Cc1cccc(-c2nc3c(cnn3-c3ccccc3)c(=O)n2-c2ccc(Cl)cc2)c1	-9.5%	·	?
